Experimental data taken from PubChem BioAssay AID2326 (National Center for Advancing Translational Sciences (NCATS), 2010).
In all, about 270,000 compounds went through this assay and about 1,100 (0.41%) were called active. Inconclusive results (about 3%) are left out. The sample holds actives, similar compounds and a random draw of the others, so the mix is not that of the screen. Unmarked numbers belong to inactive results. Calls come from the whole dose curve.

Assay: qHTS Assay for Inhibitors of Influenza NS1 Protein Function; note: actives are rising curves; nearly all actives have a fitted effect of over 50% in size
Conditions: series mostly up to 46.1 µM; activity, positive = more growth: at the top concentration
Excerpt: NIH Chemical Genomics Center [NCGC]
NIH Molecular Libraries Probe Centers Network [MLPCN]
Assay Submitter (PI): Daniel Engel
Influenza is a world-wide public health problem and emerging forms of the virus have the potential to cause a pandemic of equal or greater magnitude to the outbreaks recorded in 1918, 1957 or 1968. Vaccine development is proceeding and there also exist two classes of anti-influenza compounds. However these therapeutic modalities are neither fully effective nor widely enough available to fulfill global needs. In addition their potential usefulness against newly emergent strains is not known. Efforts are needed to develop novel agents against influenza virus, including broad-spectrum agents. Identification of small molecules that inhibit NS1 function either directly or by interfering with specific cellular pathways may be a key to increasing our defense against the virus.
We have miniaturized and optimized a cell based assay in which NS1 from influenza A is expressed in the budding yeast S. cerevisiae. NS1 is a multi-functional protein that counters the host innate immune response and facilitates viral versus cellular gene expression. Expression of NS1 causes a pronounced slow growth phenotype in yeast due to its intrinsic molecular activities. Small molecules that suppress the slow growth phenotype can be identified by a straightforward growth recovery assay using optical density (OD) as the measurement. The same yeast strain not expressing NS1 was used as positive control in the yeast growth recovery assay.
The yeast S. cerevisiae control and NS1 expressing cells were kindly supplied by laboratory of Dr. Daniel Engel, University of Virginia. Yeast starter cultures were stored in single use aliquots at -80C.
1. Yeast culture medium per liter: 1.2 g Yeast Nitrogen Base (w/out amino acids and Ammonium Sulphate), 5.0g Ammonium Sulphate, 0.77g -URA DO (drop-out) Supplement, adjust pH to 6.0. Adjust to 2% glucose prior to inoculating with yeast.
2. Yeast assay medium: 1.2 g Yeast Nitrogen Base (w/out amino acids and Ammonium Sulphate), 5.0g Ammonium Sulphate, 0.77g -URA DO (drop-out) Supplement, adjust pH to 6.0. Adjust to 2% D-galactose prior to inoculating with yeast.
1. Inoculate 100 mls of yeast culture medium with 1 ml of frozen yeast aliquote. Incubate overnight at 30C, 250RPM.
2. Harvest overnight culture at 4000 RPM and wash pellet with 15 mls H2O 3x.
3. Re-suspend washed pellet in 10 mls of yeast assay medium.
4. Prepare a 1:100 dilution of re-suspended culture in yeast assay medium.
5. Dispense 3.5 ul per well of reagents in step 4 in columns 2-48 in a black clear bottom 1536 well plate.
6. Dispense 3.5 ul per well of yeast assay medium in column 1 only.
7. Transfer 23 nl of compound per well.
8. Dispense 3.5 ul per well of yeast assay medium in columns 1-48.
9. Read plate using Viewlux protocol for optical density 600 (OD600) using excitation filter 600nm.
Potency is the fitted concentration of half-maximal effect.

Row | Structure (SMILES) | activity, positive = more growth | Potency
1 | C=CCn1c(C23CC4CC(CC(C4)C2)C3)n[nH]c1=S | 20.4% | –
2 | Cn1c(NC(=O)c2ccccc2)nc2ccccc21 | -89.1% | –
3 | CCCCNC(=O)CCn1nc(-c2ccc(Cl)cc2)ccc1=O | -1.2% | –
4 | O=C(/C=C/c1ccc(Cl)c([N+](=O)[O-])c1)c1ccc(O)cc1 | -3.76% | –
5 | COc1ccc(Nc2nc(Cl)nc(NCc3ccco3)n2)cc1 | 12.3% | –
6 | O=c1c2ccccc2ncn1/N=C/c1ccccc1 | -8.05% | –
7 | CC(C)n1c(COc2ccccc2)nc2ccccc21 | -47.3% | –
8 | Cc1cc2cc(CNC(=O)c3ccc(S(=O)(=O)N4CCOCC4)cc3)ccc2[nH]1 | -8.99% | –
9 | O=C(Nc1ncc([N+](=O)[O-])s1)C1COc2ccccc2O1 (stereo unspecified) | -114% | –
10 | CN(c1ccc(O)cc1)c1nc(-c2cccnc2)cs1 | -47.4% | –
11 | CCCCNC(=O)CSc1nc2n[nH]c(C)c2c(=N)n1-c1cccc(Cl)c1C | 9.85% | –
12 | CCc1ccc(-c2nc(SCC(=O)NC3CCCC3)n[nH]2)cc1 | 0.78% | –
13 | Cc1ccc(NC(=S)NCCc2ccc(Cl)cc2)c(C)c1 | -44.7% | –
14 | Cc1ccc(O)c(CNc2nc3ccccc3[nH]2)c1 | 15.3% | –
15 | O=C(NCCCN1CCOCC1)c1ccc2c(c1)N(Cc1cccc(F)c1)C(=O)c1ccccc1S2 | 2.04% | –
16 | CC(=O)Nc1ccc(OCC(O)CN2CCN(c3ccccc3Cl)CC2)cc1 (stereo unspecified) | -6.58% | –
17 | COc1ccc(CNC(=O)C(c2ccc(O)cc2)N(Cc2ccco2)C(=O)c2snc(C(N)=O)c2N)cc1 (stereo unspecified) | 12.4% | –
18 | Cc1ccsc1/C=N/NC(=O)Cc1cc(=O)[nH][nH]1 | 14.1% | –
19 | COCCCNC(=S)N1CCN(c2nc(-c3cccc(OC)c3)cs2)CC1 | 2.39% | –
20 | CCOc1ccc(Nc2nc(Cl)nc(N3CCN(c4ccc(OC)cc4)CC3)n2)cc1 | – | 10 µM (active)
21 | Cc1cc(=O)[nH]c(SCc2cccc(F)c2)n1 | -3.47% | –
22 | CC(CN1CCOCC1)OC(=O)c1ccc(C(C)(C)C)cc1 (stereo unspecified) | -23.1% | –

Row | Structure (SMILES) | activity, positive = more growth | Potency
23 | O=c1cc(O)nc(SCc2ccccc2Cl)[nH]1 | – | 5.01 µM (active)
24 | O=C1/C(=C/c2ccc(F)cc2)SC(=S)N1CCCC(=O)N1CCCCC1CCO (stereo unspecified) | -51.5% | –
25 | Cn1c(CC(=O)Nc2ccccc2)nnc1SCC(=O)c1ccccc1 | – | 11.2 µM (active)
26 | O=C(Nc1nnc(C2=COCCO2)o1)c1ccc([N+](=O)[O-])s1 | -17.1% | –
27 | O=C(CC1N=C2c3ccccc3N=C(SCc3ccccc3Cl)N2C1=O)NCc1ccco1 (stereo unspecified) | 8.45% | –
28 | O=C(CCCN1C(=O)/C(=C/c2cccs2)SC1=S)Nc1ccc(O)cc1 | -5.71% | –
29 | Clc1c(OCCCn2ccnc2)ccc2ccccc12 | -92.1% | –
30 | OC(COc1ccc2ccccc2c1)CN1CCOCC1 (stereo unspecified) | 1.77% | –
31 | CN(C)c1ccc(/C=C/C(=O)c2ccc(C(C)(C)C)cc2)cc1[N+](=O)[O-] | – | 12.6 µM (active)
32 | O=C(NCCCc1ccccc1)C(=O)c1c[nH]c2ccccc12 | -5.78% | –
33 | Cc1cccc(NC(=S)NCCc2ccc(Cl)cc2)c1C | -49.7% | –
34 | COc1ccc(-c2nnc(SCC(=O)c3cccs3)o2)c(OC)c1 | -11.8% | –
35 | C/C=C/C(=O)Nc1nnc(C(C)C)s1 | -1.95% | –
36 | O=[N+]([O-])c1ccc2c(c1)Nc1nc3ccccc3nc1N2 | -62.4% | –
37 | O=c1[nH]c(N2CCOCC2)nc2ccccc12 | 24.1% | –
38 | Cn1c(Cc2cccs2)nnc1SCC(=O)Nc1ccccc1 | 11.6% | –
39 | O=C(/C=C/c1ccc([N+](=O)[O-])o1)NNC(=O)c1ccc(F)cc1 | -0.933% | –
40 | Cc1cccc(-n2c(SCC(=O)Nc3cccc(S(=O)(=O)NC4=NCCCCC4)c3)nc3ccccc3c2=O)c1C | – | 22.4 µM (active)
41 | Cc1nc(-c2ccc(Cl)cc2)sc1C(=O)NN | – | 3.55 µM (active)
42 | Cc1cc(C)c(SCCc2ccncc2)c(C)c1 | -40.4% | –
43 | Cc1ccc(Cn2c(C)nc3c(c2=O)c2nc4ccccc4nc2n3Cc2ccco2)cc1 | – | 4.47 µM (active)
44 | Cc1ccc(S(=O)(=O)Nc2ccccc2CNc2c(C)n(C)n(-c3ccccc3)c2=O)cc1 | -70% | –

Row | Structure (SMILES) | activity, positive = more growth | Potency
45 | O=c1c2cc(Br)ccc2nc(-c2cccc(Cl)c2)n1O | -81% | –
46 | Cc1ccc(NC(=S)Nc2ccc(F)cc2)cc1 | -5.2% | –
47 | Cc1ccc(N(Cc2cc(=O)[nH]c3ccccc23)C(=O)CCl)cc1 | 2.46% | –
48 | Cc1cc(C)c(S(=O)(=O)Nc2c(C)n(C)n(-c3ccccc3)c2=O)cc1[N+](=O)[O-] | -4.82% | –
49 | O=C(CNC(=O)c1ccc(F)cc1)c1ccccc1 | 8.64% | –
50 | O=C(N/N=C\c1cc2c(cc1Cl)OCO2)c1ccc(Br)s1 | -1.29% | –
51 | CN(CCO)c1ccc(/C=N/Nc2nncc3ccccc23)cc1 | -0.974% | –
52 | CC(=O)Oc1ccc(-c2cccc(C(=O)N3CCCCC3)c2)cc1 | -31% | –
53 | C[C@@]12C(=O)N(c3cccc(Br)c3)C(=O)N1[C@H](c1ccc(Cl)cc1)[C@@H]1C(=O)N(C3CCCCC3)C(=O)[C@@H]12 | 25.8% | –
54 | CCCCNC(=O)N(O)C1N(/N=C/c2ccccc2O)C(=S)SC1(C)C (stereo unspecified) | -46% | –
55 | Cc1c(C)n(Cc2ccc(Cl)cc2)c2ccc(C(=O)NCCCN3CCOCC3)cc12 | 2.54% | –
56 | O=C(CSC1=Nc2ccccc2C2=NC(CC(=O)NCc3ccco3)C(=O)N12)NCc1ccco1 (stereo unspecified) | – | 7.94 µM (active)
57 | CCc1ccc(S(=O)(=O)Nc2cc3c(cc2N2CCCCC2)n(C)c(=O)c(=O)n3C)cc1 | – | 2.82 µM (active)
58 | COc1ccc(Cn2c(=S)[nH]c3cc(C(=O)N4CCCCC4)ccc3c2=O)cc1 | -2.06% | –
59 | COc1ccc(-n2nc(C(=O)NCC(=O)N3CCCCCC3)c3ccccc3c2=O)cc1Cl | 20.2% | –
60 | CSc1ccccc1OCc1cc(C(=O)N2C[C@H]3CC[C@H]2C3)no1 | -47% | –
61 | O=C(Nc1ccc(S(=O)(=O)N2CCCCCC2)cc1)c1c(F)cccc1F | -18.2% | –
62 | N#Cc1c(-c2cccs2)nc(SCC(=O)c2ccc(Br)cc2)[nH]c1=O | – | 3.16 µM (active)
63 | COc1ccc2[nH]c(C(=O)N/N=C/c3cc(OC)c(OC)c(OC)c3)cc2c1 | -2.63% | –
64 | NC(=O)CSC1=Nc2ccccc2C2=NC(CCC(=O)NCc3ccc(F)cc3)C(=O)N12 (stereo unspecified) | -1.66% | –
65 | Cc1cc(C)nc(NC(=O)C(C)N2C(=O)c3ccccc3C2=O)n1 (stereo unspecified) | 3.33% | –
66 | CC(=O)Nc1ccc(S(=O)(=O)Nc2cc(C)cn(Cc3ccc(C)cc3)c2=O)cc1 | -9.21% | –
